High-throughput results from PubChem.
The entries come from a sample that favours hits as a whole.
CBX7 inh: inhibitors of human CBX7 binding to H3K27me3 peptide; 66,000 compounds, 1.1% hits; normalised signal (fraction of DMSO) (concentration not given with the values); O95931; AID 1224903; AlphaScreen His6-CBX7 / biotin-H3K27me3 peptide binding; hits give low values; in the data active = normalised signal below about 0.5
Target sequence (O95931 whole entry, looked up): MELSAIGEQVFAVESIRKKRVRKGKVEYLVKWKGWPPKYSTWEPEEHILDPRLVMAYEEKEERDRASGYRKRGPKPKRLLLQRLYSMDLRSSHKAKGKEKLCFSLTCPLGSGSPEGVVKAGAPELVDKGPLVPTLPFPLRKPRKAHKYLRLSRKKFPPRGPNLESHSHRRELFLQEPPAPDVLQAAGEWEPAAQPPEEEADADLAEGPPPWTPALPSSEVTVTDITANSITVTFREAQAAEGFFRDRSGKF
* marks the source's active call; other numbers are inactive results; ! = not active in a repeat.

SMILES | CBX7 inh
CCc1ccc(NC(=O)CSc2nc(-c3ccc4c(c3)OCO4)cn2-c2ccc(C)cc2)cc1 | 0.68
COc1ccc(Br)cc1CN(CCc1ccc2c(c1)OCO2)Cc1cccnc1 | 0.51
Cn1c(C(=O)NCc2ccccc2)cc2sc(Cl)cc21 | 0.95
CCCCn1cnc2cc(NCc3ccc(Cl)cc3)ccc21 | 0.22*
COc1ccc(-c2noc(C(c3ccccc3)c3ccccc3)n2)cc1 | 1.1
O=C(Nc1nc(-c2ccncc2)cs1)c1ccc(S(=O)(=O)N2CCCc3ccccc32)cc1 | 0.86
O=C(NCCCn1ccnc1)c1cc(-c2ccc(Cl)c(Cl)c2)on1 | 0.89
CCOCCCNC(=O)c1ccc2c(c1)N(Cc1ccccc1C)C(=O)CS2 | 1.1
CCc1ccccc1NC(=O)c1ccc(CNc2c(N3CCC(C)CC3)c(=O)c2=O)cc1 | 1
Cc1cc(NC(=O)CSc2nnc(CNC(=O)COc3ccc(Cl)cc3)o2)no1 | 0.21*
COC(=O)CNc1c(-c2ccccn2)nc2ccc(Br)cn12 | 0.063*
CCOc1ccc(NCc2nc3ccccc3n2CCOc2ccc(C)cc2)cc1 | 0.65
COc1ccc(CNc2cc(C)nc3c(-c4ccc(OC)c(OC)c4)c(C)nn23)cc1 | 0.92
COC(=O)c1ccc(-n2c(/C=C/c3cccc4ccccc34)nc3ccccc3c2=O)cc1 | 1.1
Cc1ccc(C)c(-c2csc(Nc3ccc4c(c3)OCO4)n2)c1 | 0.35*
CN(C)c1ccc(NC(=O)Cn2c(SCc3ccccc3F)nc3ccncc32)cc1 | 0.82
CCCCCCCNC(=O)COc1ccc2c(c1)C(=O)CC(C)(C)O2 | 1
CN(Cc1ccccc1)S(=O)(=O)c1ccc(C(=O)Nc2ccccc2-c2nc3ccccc3o2)cc1 | 1
Cc1nc(N2CCN(c3ccc(Cl)c(Cl)c3)CC2)c2c3c(sc2n1)CCCC3 | 1.1
O=C(Nc1nnc(C2CC2)o1)c1ccc(S(=O)(=O)N2CCCCCC2)cc1 | 0.0011*
CCOc1ccc2nc(N3CCC(C(=O)N4CCN(Cc5ccccc5)CC4)CC3)sc2c1 | 0.81
COc1ccc(-n2cnc3cc(NCc4cccc5ccccc45)ccc32)cc1 | 0.31*
CC(C)OCCCNC(=O)C1CCN(c2nnc(-n3cccc3)s2)CC1 | 1.1
COc1ccc(-c2nc(CN3CCC(C(=O)NC4CCCC4)CC3)c(C)o2)cc1 | 0.99
Clc1ccc2nc(-c3ccccc3)c(Nc3ccc4c(c3)OCCO4)n2c1 | 1.1
SMILES | CBX7 inh
c1ccc(Nc2c(-c3ccc(N4CCOCC4)cc3)nc3ccccn23)cc1 | 1.1
CCCCN(CC)S(=O)(=O)c1ccc(C(=O)Nc2ccc(-c3nc4ccccc4[nH]3)cc2)cc1 | 0.98
COc1cc(Nc2nc(-c3ccccc3)cs2)c(OC)cc1Cl | 0.75
Cc1ccccc1Nc1nc(-c2c(C)nc3sccn23)cs1 | 0.4*!
O=C1CC(c2ccc(F)c(F)c2)c2cc3c(cc2N1)OCCO3 (stereo unspecified) | 0.86
O=C(CNC1CCCCC1)Nc1c2c(nc3c1CCC3)CCCC2 | 0.34*
CC1CC(C)CN(C(=O)CSc2nnc(-c3ccc4c(c3)OCCO4)o2)C1 (stereo unspecified) | 0.98
CCC(C)NC(=O)C1c2ccccc2C(=O)N1Cc1cc(Br)ccc1OC (stereo unspecified) | 1.1
COc1ccc(-n2c(-c3ccc(Cl)cc3)cc3c2CC(C)(C)CC3=O)cc1 | 0.88
Cc1cc(C)cc(NC(=O)CSc2nnc(Cc3cc(=O)[nH]c(=O)[nH]3)n2-c2cc(C)ccc2C)c1 | 1
O=C(c1ccc2nc(N3CCOCC3)sc2c1)N1CCN(c2cccc(C(F)(F)F)c2)CC1 | 1
N#Cc1nc(COc2ccccc2)oc1N1CCCCCC1 | 0.46*
COc1cc(OC)cc(-c2nnc(NC(=O)c3ccc(S(=O)(=O)N4CCCC(C)C4)cc3)o2)c1 (stereo unspecified) | 1.1
Cc1ccc(C(=O)Nc2ccccc2)cc1S(=O)(=O)N1CCOCC1 | 1
COc1ccc(-c2noc(CCC(=O)Nc3ccc(F)cc3F)n2)cc1 | 1
COc1ccc(OC)c(NS(=O)(=O)c2cnc[nH]2)c1 | 0.89
COc1ccc(NC(CNS(=O)(=O)c2ccccc2)c2ccccc2)cc1 (stereo unspecified) | 0.29*
COc1ccc(C(=O)Nc2cccc(-c3nc4ccccc4o3)c2)cc1OC | 1.3
Cc1ccc(-n2ncc3c(NCCO)ncnc32)c(C)c1 | 0.95
O=S(=O)(Nc1cccc2cccnc12)c1ccccc1O | 0*
O=C(CCc1ccccc1)NC(c1cccs1)c1cc(Cl)c2cccnc2c1O (stereo unspecified) | 0.45*
COc1ccccc1CNC(=O)c1ccc2c(c1)N(Cc1ccc(C)cc1)C(=O)CS2 | 1
O=C(Cc1c(C(=O)O)[nH]c2ccc(Cl)cc12)Nc1ccc(F)cc1F | 0.87
CCn1c(CCCNC(=O)c2ccc(OC)c(OC)c2)nc2ccccc21 | 0.98
CC1(C)OC2OC(C(=O)Nc3ccc(F)c(Cl)c3)C3OC(C)(C)OC3C2O1 (stereo unspecified) | 1.1
SMILES | CBX7 inh
COc1ccc(N2C(=O)N(c3ccccc3C)C3CS(=O)(=O)CC32)cc1 (stereo unspecified) | 1.1
CC1CCN(c2nc(-c3ccccc3O)nc3ccccc23)CC1 | 1
COc1ccc(NC(=O)c2ccc3c(c2)C(=O)N(c2cccc(C)c2)C3=O)cc1 | 0.82
O=c1[nH]c2ccccc2c(=O)n2nccc12 | 1
COc1ccc(OC)c(Nc2nc(-c3ccc(C)cc3)cs2)c1 | 0.77
CCN(CCCNC(=O)CCCN1C(=O)COc2ccc(C)cc21)c1cccc(C)c1 | 0.85
CCCc1nc2ccccc2n1CC(O)COc1c(C)cc(C)cc1C (stereo unspecified) | 0.93
Cc1cc(Nc2cc(C(F)(F)F)ccc2Cl)n2ncnc2n1 | 1
Cc1onc(-c2ccccc2Cl)c1C(=O)Nc1cccc(Br)c1 | 0.99
CC(Nc1oc(COc2ccccc2F)nc1C#N)c1ccccc1 (stereo unspecified) | 0.8
Cc1ccc(Nc2c(-c3ccccc3)nc3ccccn23)cc1 | 0.98
CCOC(=O)c1c2n(c3cc(Br)c(OC)cc13)CCN(c1ccc(F)cc1)C2 | 0.87
Cc1ccc(Nc2nc(-c3ccc(I)cc3)cs2)cc1C | 0.78
COc1cc(OC)c(N(C)C(=O)CCc2nc(-c3ccccc3F)no2)cc1Cl | 1.1
COc1ccccc1-c1c(C)nn2c(NC(C)CCc3ccccc3)cc(C)nc12 (stereo unspecified) | 0.99
COc1ccccc1CNC(=O)c1cccc(NC2=NC3CS(=O)(=O)CC3S2)c1 (stereo unspecified) | 0.99
CC1=Nc2cc(C(=O)NCc3ccc(C)cc3)ccc2Sc2ccccc21 | 1
CCOc1ccc(-c2nc3c(C(=O)OC)c[nH]n3c2NC2CCCCC2)cc1OC | 0.7
COC(=O)c1c[nH]n2c(NC3CCCCC3)c(-c3ccc(C)cc3)nc12 | 0.82
CC(C)n1cnc2cc(NCc3ccc(Cl)cc3)ccc21 | 0.4*
Cc1ccc(C(NC(=O)CC(C)C)c2ccc3cccnc3c2O)cc1 (stereo unspecified) | 0.63
CCSc1oc(-c2ccccc2)nc1S(=O)(=O)c1ccc(Br)cc1 | 1.1
CC1CN(S(=O)(=O)c2ccc(C(=O)Nc3nnc(-c4ccccc4Cl)o3)cc2)CC(C)O1 (stereo unspecified) | 0.041*
Cc1cccc(Cc2c(C)nc3c(C(=O)N(C)CCC#N)c[nH]n3c2=O)c1 | 0.67
Cc1ccccc1OCC(=O)NCCc1nc2ccccc2[nH]1 | 1
c1ccc(CSc2nnc3c(n2)[nH]c2ccccc23)cc1 | 1.1
CCOC(=O)c1cnc2ccccc2c1Nc1ccc(C)cc1 | 0.99
CCn1c(C(=O)N2CCCC(C(=O)NCCc3c[nH]c4ccccc34)C2)cc2sccc21 (stereo unspecified) | 0.67
O=C(Nc1ccc2c(c1)OCO2)[C@H](Cc1ccccc1)N1Cc2ccccc2C1=O | 0.42*
